PubChem BioAssay (Tox21)
Records with an inconclusive call do not appear. Calls of active or inactive are those of the source. Calls come from the whole dose curve.

Experiment: qHTS assay to identify small molecule agonists of the AP-1 signaling pathway - cell viability counter screen (AID 1159525); note: nearly all actives have a fitted effect of over 55% in size
Settings: ME-180 (cervical carcinoma) AP-1-bla cells viability, ATP luminescence, 5 h; series mostly up to 76.8 µM
Description: National Center for Advancing Translational Sciences [NCATS]
NIH Chemical Genomics Center [NCGC]
U.S. Environmental Protection Agency [EPA]
National Institutes of Environmental Health Sciences [NIEHS]
National Toxicology Program [NTP]
U.S. Food and Drug Administration [FDA]
Activator protein-1 (AP-1), a transcription factor, plays an important role in tumor genesis by regulating genes involved in cell proliferation, differentiation, apoptosis, and angiogenesis. AP-1 activity is induced by a complex network of signaling pathways that involves extracellular signals, such as growth factors. The AP-1 protein complex formed from c-Fos and c-Jun binding to the AP-1 response element results in transcriptional activation of genes containing such elements within their promoter.
Low molecular weight molecules have been discovered and developed to modulate various components of these signaling pathways, for example, MAP kinase inhibitors. However, many points of pathway modulation remain untested due to the lack of chemical probes making this signaling locus of general interest.
Using a beta-lactamase reporter-gene under control of the AP-1 response element, a cell-based assay [CellSensor(TM) AP-1-bla ME-180 developed by Invitrogen Corp.] was used to measure EGF-induced signaling. The Tox21 10K library compounds were measured for their ability to positively modulate the action of EC50 EGF on reporter gene activity. Compounds were screened in a 15-pt titration series in 1536-well format. The cytotoxicity of the Tox21 compound library against this cell line was tested in parallel by measuring the intra cellular ATP content in the same wells.
Tox21 Assay Protocol Summary:
2500 cells/5uL in Opti-MEM medium containing 0.5% dialyzed FBS, 0.1 mM NEAA, 1 mM sodium pyruvate and 10 mM HEPES was dispensed into 1536-well black wall/clear bottom plates using a Multidrop dispenser and cells were cultured at 37 degrees Celsius overnight. Next day 23 nL of compounds dissolved in DMSO, positive controls or DMSO were delivered to each well using a pin tool. The plates were incubated at 37 degrees Celsius for 5 hours. 1 uL of LiveBLAzerTM B/G FRET substrate (Solution A+B+C+D) was added to each well using a Flying Reagent Dispenser. After incubated at room temperature for 2.5 hours the plates were measured on an EnVision plate reader at Excitation 405nm, Emission1=460nm and Emission 2=530nm. The %Activity was determined from the ratio of 460nm/530nm.
After the plates were read for Beta-Lactamase assay on Envision; 3 ul Cell Titer Glo (Promega) was added to measure the cytotoxicity and the plates were then incubated at RT in dark for 30 min. The luminescence was read on ViewLux (Perkin Elmer, Shelton, CT) using 6 sec exposure. ViewLux data was expressed as relative luminescence units.
For primary data analysis, raw plate reads for each titration point were first normalized relative to […] EGF control (100%) and DMSO only wells (basal, 0%).
For primary data analysis for viability assay, raw plate reads for each titration point were first normalized Tetra n-octyl ammonium bromide control (-100%) and DMSO (control, 100%).

Compound | outcome | viability change, negative = cytotoxic
CC1CN(c2ccccc2)NC1=O (stereo not given) | inactive | –
NCCCN1CCN(CCCN)CC1 | inactive | –
N#Cc1ccc(C(c2ccc(C#N)cc2)n2cncn2)cc1 | inactive | –
CC(C)c1ccccc1 | inactive | –
CN1CCN(C2=Nc3ccccc3Oc3ccc(Cl)cc32)CC1 | inactive | –
CNCCC(Oc1ccccc1OC)c1ccccc1 (stereo not given) | inactive | –
CCCCCCCCCCCCCCCCOP(=O)([O-])OCC[N+](C)(C)C | inactive | –
FC(F)(F)C(Cl)(Cl)Cl | inactive | –
OCCN1CCN(CCO)CC1 | inactive | –
CC(=O)O[C@H]1CC[C@@]2(C)C(=CC[C@@H]3[C@@H]2CC[C@]2(C)C(C(C)=O)=CC[C@@H]32)C1 | inactive | –
Cn1cnc2c(F)c(Nc3ccc(Br)cc3Cl)c(C(=O)NOCCO)cc21 | inactive | –
Cc1ncc(CO)c(CN)c1O | inactive | –
Nc1ccc2ccccc2c1S(=O)(=O)O | inactive | –
COc1ccc(Nc2ccc(OC)cc2)cc1 | inactive | –
CC(C)(C)c1ccc(OC(=O)c2ccccc2O)cc1 | inactive | –
CC(C)C1=CC2=CC[C@@H]3[C@](C)(CCC[C@@]3(C)C(=O)O)[C@H]2CC1 | inactive | –
N#CSCC(=O)O | inactive | –
CCN(CC)C(=O)N(CC)CC | inactive | –
C[C@]12CCC(=O)C=C1CC[C@@H]1[C@@H]2CC[C@@]2(C)[C@H]1CC[C@]2(O)C(=O)CO | inactive | –
O=c1[nH]cnc2c1ncn2[C@@H]1O[C@H](CO)[C@@H](O)[C@H]1O | inactive | –

Compound | outcome | viability change, negative = cytotoxic
C[C@@H]1CN(c2c(F)c(N)c3c(=O)c(C(=O)O)cn(C4CC4)c3c2F)C[C@H](C)N1 | – | 1.46% [at 15.8 µM] (inactive)
O=C1Nc2ccc([N+](=O)[O-])cc2C1=O | inactive | –
O=C(C(Cl)Cl)N1CCOC12CCCCC2 | inactive | –
NNS(=O)(=O)c1ccc(Oc2ccc(S(=O)(=O)NN)cc2)cc1 | inactive | –
Nc1ccc(Oc2ccc(N)c(N)c2)cc1 | inactive | –
CN(C)Cc1ccccc1 | inactive | –
O=C1C=CC(=O)O1 | inactive | –
COC(=O)c1ccc2cc(C(=O)OC)ccc2c1 | – | 2.85% [at 15.8 µM] (inactive)
CCOC(=O)CS | inactive | –
Nc1cccc(S(=O)(=O)O)c1 | inactive | –
O=C1CCC(C2CCCCC2)CC1 | inactive | –
C1CSCCS1 | inactive | –
Cc1ccsc1C(=CCCN1CCC[C@@H](C(=O)O)C1)c1sccc1C | inactive | –
CC/C=C\CCOC(=O)C(C)C | inactive | –
Cc1nnc(SCC2=C(C(=O)O)N3C(=O)[C@@H](NC(=O)Cn4cnnn4)[C@H]3SC2)s1 | inactive | –
O=C(CC(=O)C(F)(F)F)c1ccccc1 | inactive | –
CC1(C)C(=O)N(Cl)C(=O)N1Br | inactive | –
CC1=CC(=O)CC(C)(C)C1=O | inactive | –
Cc1ccc([N+](=O)[O-])c(N)c1 | inactive | –
CC(C)(CO)[C@@H](O)C(=O)NCCC(=O)O | inactive | –
